A short description of test [1]: HepG2 liver cancer cell viability effects, profiling panel, resazurin fluorescence, 24 h, PK04 Diversity Set (AID 1172). Further: test concentration not given here. The following applies: higher = more signal.
Test [2] can be described thus: basal S. cerevisiae growth modulation, no modifier, primary screen, OD600, strain BY4716, 24 h, basal condition (AID 1173). Conditions: OD600, 24 h, higher = more signal, called active from +8 up or from −8 down.
A short description of test [3]: MM1S myeloma cell viability, profiling panel, resazurin fluorescence, basal, 24 h, PK04 Diversity Set (AID 1174).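 Further: MM1S multiple myeloma cell line; test concentration not given here.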 The following applies: higher = more signal, called active from +8 up or from −8 down. In general terms: Resazurin is reduced to fluorescent resorufin, in cell work by metabolically active cells.
Test [4] addresses Dihydroorotate dehydrogenase (quinone), mitochondrial (Plasmodium falciparum (isolate 3D7)) (UniProt Q08210). Put plainly: PfDHODH enzyme inhibitors, primary screen, biochemical, C-terminal His tag, absorbance 600 nm (AID 1175).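 Further: recombinant parasite enzyme with a five histidine tag at its C terminus; test concentration not given here.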 The following applies: DCIP absorbance 600 nm, higher = more signal, called active from +8 up or from −8 down.
A short description of test [5]: P. aeruginosa biofilm formation inhibitors, primary screen, strain PAO1, LB-PBS medium, absorbance 600 nm (AID 1176). Further: test concentration not given here. The following applies: P. aeruginosa PAO1 growth/biofilm, A600, 12 h; higher = more signal.
Test [6] is described as follows: S. cerevisiae RM11-1a growth modifiers, primary screen, strain RM11-1a, OD600, basal, 24 h (AID 1177).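 Further: cultures grown under basal conditions with no added stressor; test concentration not given here.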 The following applies: OD600, 24 h, higher = more signal, called active from +8 up or from −8 down.
The nature of test [7]: E. coli acrAB mutant growth effects, primary screen, E. coli filamentation inducers, strain DRC39, OD650, 24 h (AID 1178).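 Further: growth measured as culture turbidity by optical density at 650 nm; test concentration not given here.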 Conditions: higher = more signal, called active from +8 up or from −8 down.
Test [8] in a line: E. coli acrAB mutant growth effects, primary screen, E. coli filamentation inducers, strain DRC39, OD650, 48 h (AID 1179).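 Further: screen aims at cell division blockers that make cells filament.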 Conditions: E. coli DRC39 delta-acrAB growth, higher = more signal, called active from +8 up or from −8 down.
Test [9] can be described thus: RPMI8226 myeloma cell viability, profiling panel, resazurin fluorescence, basal, 24 h, PK04 Diversity Set (AID 1180).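 Further: RPMI8826 multiple myeloma cell line at 5000 cells per well; test concentration not given here.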 Conditions: higher = more signal.
Test [10] concerns the target E3 ubiquitin-protein ligase XIAP (Homo sapiens) (UniProt P98170). In words: XIAP binders, primary screen, biophysical, small-molecule microarray, fluorescence 635 nm (AID 1181).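 Further: score merges 667 nm emission and signal to noise over triplicate slides.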 The following applies: small-molecule microarray binding, higher = more signal.

Calls of active or inactive are those of the source. Unless noted, how the calls were made is not given here.

This note sets out measurements from PubChem BioAssay.

Chain of Dihydroorotate dehydrogenase (quinone), mitochondrial (Plasmodium falciparum (isolate 3D7)) (Q08210 whole entry, looked up): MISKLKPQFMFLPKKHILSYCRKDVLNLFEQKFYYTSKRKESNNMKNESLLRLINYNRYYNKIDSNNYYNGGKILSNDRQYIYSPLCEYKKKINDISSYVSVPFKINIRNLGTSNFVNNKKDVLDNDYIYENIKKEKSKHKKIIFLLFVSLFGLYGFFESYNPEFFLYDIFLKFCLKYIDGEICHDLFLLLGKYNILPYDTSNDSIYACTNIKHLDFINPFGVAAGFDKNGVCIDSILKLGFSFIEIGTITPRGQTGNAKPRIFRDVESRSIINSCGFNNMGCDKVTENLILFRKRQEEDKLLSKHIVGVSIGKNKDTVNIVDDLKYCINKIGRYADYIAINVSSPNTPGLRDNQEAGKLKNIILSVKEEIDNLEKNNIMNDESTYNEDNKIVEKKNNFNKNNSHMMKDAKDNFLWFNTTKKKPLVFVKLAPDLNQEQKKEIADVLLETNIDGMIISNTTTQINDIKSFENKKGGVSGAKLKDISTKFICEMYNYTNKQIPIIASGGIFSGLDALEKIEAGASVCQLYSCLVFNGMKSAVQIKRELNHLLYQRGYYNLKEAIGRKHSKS
Chain of E3 ubiquitin-protein ligase XIAP (Homo sapiens) (P98170 whole entry, looked up): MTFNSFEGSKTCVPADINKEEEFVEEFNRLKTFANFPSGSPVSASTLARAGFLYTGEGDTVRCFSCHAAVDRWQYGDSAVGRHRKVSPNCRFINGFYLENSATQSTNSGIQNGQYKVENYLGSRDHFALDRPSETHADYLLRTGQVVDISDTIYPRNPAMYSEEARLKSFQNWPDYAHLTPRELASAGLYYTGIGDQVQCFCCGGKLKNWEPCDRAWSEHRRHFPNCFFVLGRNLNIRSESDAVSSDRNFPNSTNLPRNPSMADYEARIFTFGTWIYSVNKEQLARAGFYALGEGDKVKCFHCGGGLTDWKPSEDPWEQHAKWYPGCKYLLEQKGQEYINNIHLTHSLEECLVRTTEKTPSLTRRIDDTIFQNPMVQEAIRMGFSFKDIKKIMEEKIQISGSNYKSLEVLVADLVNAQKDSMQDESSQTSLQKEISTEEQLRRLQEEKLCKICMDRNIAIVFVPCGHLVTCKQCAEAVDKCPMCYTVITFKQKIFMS

Turning to `COC(=O)[C@@H]1CC[C@H](C)[C@@H](c2ccc(C)cc2)N1C(=O)c1ccc(C=NOCC[C@@H]2C=C[C@H](OC(C)=O)[C@@H](COC(C)=O)O2)cc1`, the z-score was -0.574 in test [1]; 1.76 (inactive) in [2]; -0.761 (inactive) in test [3]; 0.888 (inactive) in test [5]; 1.98 (inactive) in test [6]; 0.667 (inactive) in [7]. The z-score is -0.62 (inactive) in test [8] and -0.337 in test [9]. For the same compound, the composite z-score in test [4] was 1.16 (inactive); in [10], -0.291.

In the case of `CC(=O)Nc1ccc([C@@H]2N[C@H](C(=O)O)CC[C@H]2C)cc1`, the z-score was 0.219 in test [1]; -0.236 (inactive) in test [2]; -0.106 (inactive) in test [3]; 0.557 (inactive) in [5]; 0.237 (inactive) in test [6]; 0.909 (inactive) in test [7]. The z-score in test [8] is 0.781 (inactive); in test [9], -0.625. Besides, the composite z-score in test [4] is 0.0947 (inactive); in test [10], -0.0445.

On to `C=C(C)C(=O)OCC1CN2[C@@H](CC[C@@H](C)[C@@H]2c2ccc(Br)cc2)C(=O)O1` (stereo not given in full), for which the z-score is 0.679 in test [1]; -0.638 (inactive) in test [2]; 0.653 (inactive) in test [3]; -0.564 (inactive) in test [5]; -0.18 (inactive) in [6]; 0.0293 (inactive) in test [7]. For the same compound, the z-score in [8] is -1.59 (inactive); in test [9] it was 0.759. For the same compound, the figures for the composite z-score in test [4] and in test [10] were -0.134 (inactive) and -0.0899, respectively.

Take `CCOC(=O)[C@H](CC(C)C)NC(=O)CCC1CC(OC(=O)NCc2cccc3ccccc23)CC2(CCCC(COC(=O)NCc3ccncc3)O2)O1` (stereo not given in full): the z-score in test [1] is -0.232; in test [2], -0.101 (inactive); in [3] it was 0.192 (inactive); in test [5], 0.368 (inactive); in test [6] it was 0.559 (inactive); in test [7], 1.1 (inactive). Further, the z-score in test [8] was 0.399 (inactive); in [9] it was -0.404. The composite z-score in test [4] was 0.0964 (inactive); in test [10], -0.105.

In the case of `C#CCCCON=C1C[C@@H](O)[C@@H](O)[C@@H]2[C@@H]3C(=O)N(c4cccc(Oc5ccccc5)c4)C(=O)[C@@H]3CC[C@H]12`, the z-score in [1] was 0.331; in [2], -0.351 (inactive); in [3] it was 1.08 (inactive); in [5], 0.553 (inactive); in [6], -0.0064 (inactive); in test [7], 0.899 (inactive). In addition, the z-score in test [8] is 0.401 (inactive); in test [9], 1.94. Besides, the composite z-score was -1.48 (inactive) in [4] and -0.0832 in test [10].

Turning to `CCOC(=O)[C@H](CC(C)C)NC(=O)CCC1CC(OC(=O)NCCc2ccc(F)cc2)CC2(CCCC(COC(=O)NCCc3ccc(Cl)cc3)O2)O1` (stereo not given in full), the z-score was 0.182 in test [1]; 0.0981 (inactive) in test [2]; -0.0687 (inactive) in test [3]; 0.213 (inactive) in test [5]; -0.596 (inactive) in test [6]; -0.0646 (inactive) in test [7]. Further, the results for the z-score in test [8] and in [9] were -0.617 (inactive) and 0.48, respectively. The figures for the composite z-score in [4] and in [10] were -0.188 (inactive) and -0.247, respectively.

Take `O=C1[C@H]2[C@H]3[C@H](O)[C@H](O)CC(=NO[C@@H]4O[C@H](CO)[C@@H](O)[C@H](O)[C@H]4O)[C@H]3CC[C@H]2C(=O)N1c1cccc(Oc2ccccc2)c1`: the z-score in [1] is 0.648; in test [2], 0.439 (inactive); in test [3] it was -0.0137 (inactive); in test [5], -0.708 (inactive); in test [6] it was -0.929 (inactive); in test [7], -0.0313 (inactive). In addition, the z-score in [8] was -0.49 (inactive); in test [9], 0.394. For the same compound, the figures for the composite z-score in test [4] and in test [10] were 0.0087 (inactive) and -0.0773, respectively.

Consider `COC(=O)CC=C[C@@H](C)[C@@H](C=NO[C@H](C)c1cn([C@@H]2COC[C@H]2O)nn1)NS(=O)(=O)c1ccc(C)cc1`, for which the z-score is -1.37 in [1]; -0.335 (inactive) in test [2]; -1.34 (inactive) in [3]; 0.301 (inactive) in test [5]; 0.278 (inactive) in [6]; 0.524 (inactive) in test [7]. The z-score in test [8] was 1.29 (inactive); in test [9] it was -0.687. Also, the composite z-score in [4] was -0.753 (inactive); in test [10], -0.267.

As to `CCOC(=O)[C@H](Cc1ccccc1)NC(=O)CCC1CC(OC(=O)NCCc2ccc(F)cc2)CC2(CCCC(COC(=O)NCCc3ccc(Cl)cc3)O2)O1` (stereo not given in full), the z-score in [1] was 0.072; in test [2], -0.0784 (inactive); in [3], 0.231 (inactive); in test [5], -0.0569 (inactive); in test [6], 0.809 (inactive); in test [7] it was 0.869 (inactive). Also, the results for the z-score in test [8] and in test [9] were 0.721 (inactive) and 0.28, respectively. Besides, the composite z-score in test [4] was -0.161 (inactive); in [10], -0.0177.

Turning to `COC(=O)CC=C[C@@H](C)[C@@H](C=NOCC[C@@H]1C=C[C@H](OC(C)=O)[C@@H](COC(C)=O)O1)NS(=O)(=O)c1ccc(C)cc1`, the z-score in test [1] was -0.564; in test [2], 0.705 (inactive); in test [3], -0.602 (inactive); in test [5], 0.453 (inactive); in test [6], 0.193 (inactive); in [7], 0.336 (inactive). Further, the results for the z-score in [8] and in [9] were 0.402 (inactive) and -0.393, respectively. Also, the composite z-score in test [4] was 0.33 (inactive); in test [10] it was 0.0374.

Consider `CCCNC(=O)OC[C@H]1O[C@H](CCON=C(C)C)C=C[C@@H]1Oc1ccc(OC)cc1`, for which the z-score in test [1] was -0.131; in [2], -2.44 (inactive); in test [3] it was -0.112 (inactive); in test [5] it was 0.736 (inactive); in test [6] it was -0.0159 (inactive); in test [7], 0.675 (inactive). In addition, the z-score in test [8] is -1.4 (inactive); in [9], -0.331. Moreover, the composite z-score in test [4] was -0.411 (inactive); in test [10], -0.0859.

Turning to `CO[C@H]1COC(=O)CC=C[C@H](C)[C@@H](OC)COC(=O)[C@H](C)COC(=O)CC=C[C@@H]1C`, the z-score in [1] was 0.531; in test [2] it was -0.319 (inactive); in test [3], 0.254 (inactive); in [5] it was -0.838 (inactive); in [6] it was 0.606 (inactive); in [7] it was 0.827 (inactive). For the same compound, the z-score in test [8] was 0.0975 (inactive); in test [9], -0.501. Besides, the composite z-score in test [4] was 0.491 (inactive); in test [10], -0.256.

For `CCN1C(=O)[C@H]2[C@H]3[C@H](O)[C@H](O)CC(=NNC(=O)OCc4ccc(OC)cc4)[C@@H]3CC[C@H]2C1=O`, the z-score in [1] is -0.295; in test [2], 0.303 (inactive); in test [3], -0.938 (inactive); in [5] it was -0.708 (inactive); in test [6] it was -1.33 (inactive); in test [7], -0.154 (inactive). Further, the figures for the z-score in test [8] and in [9] were -0.0457 (inactive) and -0.381, respectively. In addition, the composite z-score in test [4] is -0.367 (inactive); in [10], -0.0416.
